Laboratory results reported in PubChem BioAssay AID540333 (Southern Research Specialized Biocontainment Screening …, 2011).
The whole screen tested about 10,000 compounds, of which about 320 (3.2%) were called active. The full list was thinned out, with actives kept by preference. Unmarked numbers belong to inactive results. Rule as the data show it: active = CPE inhibition mostly above about 9.1% (no sharp cut-off); inactive = mostly below about 7.2%.

experiment: Dengue virus cytopathic effect inhibitors, cell-based, CPE readout, HTS (AID 540333); settings: Dengue virus CPE inhibition in host cells, at 20 µM; stronger effect = higher value

SMILES | CPE inhibition
CCOC(=O)N1CCN(C(=O)COc2cccc3c2CCN(Cc2ccc(F)cc2)C3=O)CC1 | 0.16%
COc1cc(NC(=O)CSc2nc3c(C)ccc(C)c3cc2C)c(C(=O)O)cc1OC | inactive
COCCNC(=O)c1onc(CSc2ccc(F)c(F)c2)c1C(=O)NCCOC | inactive
O=C(COc1ccc(Cl)cc1)OCC(=O)N1CCCc2ccccc21 | inactive
COc1ccc(NC(=O)CCC(=O)c2cccs2)cc1S(=O)(=O)Nc1ccc(Cl)cc1 | 0.325%
COc1cc(C(=O)NNC(=S)NC(=O)c2ccc(Cl)cc2)cc(OC)c1OC | 2.02%
Cc1cccc([C@@H]2[C@@H]3C(=O)N(Cc4ccccc4)C(=O)[C@@H]3[C@]3(CC(C)C)C(=O)N(c4cccc(Br)c4)C(=O)N23)c1 | 1.25%
CCCS(=O)(=O)Nc1c(OC)ccc2c1c(C(=O)OCC)c(C)n2C | inactive
O=C(COC(=O)c1c(Cl)ccc(Cl)c1Cl)NC(=O)NCc1ccccc1 | 0.78%
O=C(CSc1nnc(-c2ccncc2)o1)NCc1ccccc1Cl | inactive
Cc1ccc(-n2c(SCC(N)=O)nc(O)cc2=O)cc1 | 1.35%
CCc1nnc(N/N=C/c2cccs2)n1N | 2.18%
O=C(COC(=O)/C=C/c1ccc(OC(F)F)cc1)NCc1cccs1 | 0.315%
COc1ccc(C(=O)NCC(=O)NCC(c2ccco2)N(C)C)cc1OC (centres undefined) | inactive
CCOC(=O)c1c(CSc2ccc(C)cc2)oc2ccc(O)cc12 | 20.7% (active)
CC(=O)Oc1ccc(N(C(C)=O)S(=O)(=O)c2cc([N+](=O)[O-])ccc2C)cc1 | inactive
CCOC(=O)C(C)(C)N(Cc1ccc(C)cc1)S(=O)(=O)c1ccc(Cl)c([N+](=O)[O-])c1 | 7.28% (active)
O=C(Nc1cccc(Cl)c1)c1ccc(F)c(S(=O)(=O)NCc2cccs2)c1 | 11.8% (active)
Cc1cccc(NC(=S)N2CCCCCC2)c1 | 0.335%
CC(C)OC(=O)/C(=C/c1ccc(Br)cc1)NC(=O)c1ccco1 | inactive
O=C(NNS(=O)(=O)c1ccc2ccccc2c1)NC1CCCCC1 | inactive
CCCn1c(C(C)Nc2nc(-c3ccc(Cl)c([N+](=O)[O-])c3)cs2)nc2ccccc21 (centres undefined) | 29.9% (active)
Cc1nn(-c2ccccc2)c(N2CCCC2)c1/C=N/NC(=S)Nc1ccccc1F | 13.2% (active)

SMILES | CPE inhibition
CCc1nnc(N2C(=O)c3ccc(Oc4ccc([N+](=O)[O-])cc4)cc3C2=O)s1 | 0.2%
Cc1ccc(-n2nc(C)c(C3(O)C(=O)N(C(C)C)c4ccccc43)c2N)cc1 (centres undefined) | inactive
Cc1cc(C(=O)N/N=C/c2cc(Br)cc([N+](=O)[O-])c2O)c2ccccc2n1 | 0.34%
CC(C)(C)C1CCC(=NNC(=O)CN(c2ccccc2)S(=O)(=O)c2ccccc2[N+](=O)[O-])CC1 (centres undefined) | inactive
CCn1c(O)c(N=NC(=O)c2ccc(CSc3nncn3C)cc2)c2ccccc21 | inactive
CSc1ccc(/C=N/NC(=O)COc2ccc(Br)cc2Cl)cc1 | 3.23%
Cc1ccc(NC(=S)c2ccccc2)cc1 | inactive
C=CCOC(=O)C1=C[C@@H](c2ccc(C(F)(F)F)cc2)C[C@@H](OCCCCO)O1 | 0.15%
CCN(Cc1ccccc1)c1ccc(/C=N/NS(=O)(=O)c2ccc(C)c([N+](=O)[O-])c2)cc1 | 0.46%
O=C1C=C(c2ccc(Cl)c(C(F)(F)F)c2)C[C@@H](c2ccc3c(c2)OCO3)C1 | 7.58%
Cc1ccc(C(=O)Nc2nnc(SCC(=O)N3CCCc4ccccc43)s2)cc1 | 0.06%
CCN1CCCC1CN(Cc1cc2ccc(C)cc2[nH]c1=O)C(=S)Nc1ccccc1OC (centres undefined) | inactive
O=C(CN1CCN(c2ccccc2)CC1)Nc1ccccc1Sc1ccccc1 | 15.7% (active)
CC(=O)c1ccc(NC(=O)c2cc(Cl)sc2Cl)cc1 | 0.185%
O=C(NC1(C(F)(F)F)NC(=O)N(CCc2ccccc2)C1=O)C1CC1 (centres undefined) | inactive
COc1cccc(C(=O)NC(=S)Nc2ccc(N(C)C)cc2)c1 | inactive
Cc1ccc2[nH]c(=O)cc(C(=O)OCC(=O)c3ccccc3)c2c1 | inactive
CCOc1ccc(C(=O)Nc2cccc(-c3nc4ccccc4[nH]3)c2C)cc1[N+](=O)[O-] | 1.88%
O=C(COC(=O)C12CC3CC(CC(C3)C1)C2)Nc1ccc([N+](=O)[O-])cc1Cl | 1.98%
O=c1c2ccccc2cnn1Cc1n[nH]c(=S)n1-c1ccccc1 | 0.01%
COc1ccc(C(=O)OC(C)C(=O)Nc2cc(C(F)(F)F)ccc2Cl)c(OC)c1OC (centres undefined) | 2.02%
Cc1sc(NC(=O)c2ccccc2)c(C(c2ccc(Cl)cc2)N2CCN(CCO)CC2)c1C (centres undefined) | inactive
O=C(CSc1nc2ccc(Cl)cc2[nH]1)N1CCN(C(=O)c2ccco2)CC1 | 0.04%

SMILES | CPE inhibition
Cc1cccc(NC(=S)N(Cc2cccs2)Cc2cc3cc(C)cc(C)c3[nH]c2=O)c1 | 3.13%
CN(c1ccccc1)S(=O)(=O)c1cccc(NC(=O)CSc2nncn2C)c1 | 0.35%
O=S(=O)(c1ccc2ccccc2c1)N1CCN(C(=S)Nc2ccc(F)cc2)CC1 | 26.1% (active)
CCCCCCNC(=O)CC(NS(=O)(=O)c1ccc(OC)cc1)C(C)C (centres undefined) | 0.025%
COc1cc(C(=O)OCC(=O)Nc2ccc(SC(F)F)cc2)cc(OC)c1OC | inactive
CCCCOC(=O)c1ccc(NC(c2ccc(C)cc2)P(=O)(OC)OC)cc1 (centres undefined) | 41.4% (active)
CCOc1cc(C2Nc3ccccc3C(=O)N2c2ccccc2)c(Br)cc1OCC(=O)O (centres undefined) | inactive
O=C(/C=C/c1ccc(Cl)cc1Cl)NCCSCc1ccccc1 | 0.45%
CC(=O)N1N=C(c2ccc(Br)cc2)OC1(C)CC(=O)Nc1ccccc1 (centres undefined) | 4.7%
O=C(CSc1ccc(Cl)cc1)Nc1cccc(-c2nnc(-c3ccco3)o2)c1 | 0.905%
COc1nccnc1NS(=O)(=O)c1ccc(NC(=S)NC(=O)c2ccccc2)cc1 | inactive
Cc1ccc(-n2c(SCC(=O)N3CC(=O)Nc4ccccc43)nc3ccccc3c2=O)cc1 | 2.37%
Cc1ccc(CSc2ccc(-c3ccc4c(c3)OCO4)nn2)cc1 | inactive
COc1ccccc1NS(=O)(=O)c1cccc(C(=O)N/N=C/c2ccc3c(c2)OCCO3)c1 | inactive
COC(=O)c1c(NC(C)=O)sc2c1CCCCC2 | 0.285%
Cc1cccc(Nc2nnc(SCC(=O)NC3CCCc4ccccc43)s2)c1C (centres undefined) | 14.5% (active)
Cc1cc(C)c2[nH]c(=O)c(CN(Cc3cccs3)C(=S)NCc3ccco3)cc2c1 | 4.37%
CCOc1ccc(C(=O)Nc2ccc(-c3nc4ccccc4[nH]3)cc2)cc1[N+](=O)[O-] | 8.47% (active)
COc1cc(C(=O)NCC(c2ccco2)N(C)C)cc(OC)c1OC (centres undefined) | 0.055%
CCn1c(C)cs/c1=N\C(=S)Nc1ccccc1C | 0.08%
CC(C)(C)NC(=O)C(c1c[nH]c2ccccc12)N(C(=O)Cn1nnc(-c2ccc(Cl)cc2)n1)c1ccccc1F (centres undefined) | 17.2% (active)
CC(Sc1nc(N)c2c3c(sc2n1)CSC(C)(C)C3)C(=O)Nc1ccccc1 (centres undefined) | 6.62%
Cc1ccc2c(c1)/C(=N/N1C(=O)c3ccccc3C1=O)C(=O)N2 | inactive

SMILES | CPE inhibition
CC(C)COP(=O)(c1ccc(N(C)C)cc1)C(Nc1ccccc1)c1cccnc1 (centres undefined) | 0.73%
CC1CCc2c(C(=O)OCC(=O)Nc3cccc(S(=O)(=O)N4CCCCCC4)c3)csc2C1 (centres undefined) | 11.4% (active)
Oc1c(C=C2N=c3ccccc3=N2)sc(=S)n1-c1ccccc1 | 1.34%
CCOC(=O)c1cc(-c2ccccc2)sc1NC(=O)C(C)Sc1nnc(N)s1 (centres undefined) | 19% (active)
COc1ccc(NC(=O)c2cc3c(s2)CCC(C)C3)cc1S(=O)(=O)N1CCOCC1 (centres undefined) | 16.7% (active)
CCOc1ccccc1N(CC(=O)Nc1ccc(S(=O)(=O)N2CCOCC2)cc1)S(=O)(=O)c1ccc(Cl)cc1 | 0.98%
CCCCCCCNC(=O)C1(CC2CC(c3ccccc3)=NO2)CCN(C(=O)OC(C)(C)C)CC1 (centres undefined) | 14.1% (active)
COc1ccc(C(=O)NCC(=O)OCC(=O)N2CCN(S(=O)(=O)c3ccccc3)CC2)cc1 | inactive
c1ccc(-c2c3ccccc3nc3[nH]c4ccccc4c23)cc1 | 23.8% (active)
Cc1cccc(N2C(=O)C(Cc3ccccc3)NC2=S)c1 (centres undefined) | inactive
CC1=CN2C(=N)/C(=C/c3ccc(Sc4ccc(C)cc4)o3)C(=O)N=C2S1 | 9.52%
CC(C)(Oc1ccc(Cl)cc1)C(=O)N(Cc1ccccc1)c1ccccn1 | 11% (active)
Cc1ccc(-c2cc3nc(-c4ccc(Br)cc4)cc(N)n3n2)cc1 | 8.6%
N#CC(C#N)=C1C=CC=CN1/C(=C\c1ccco1)C(=O)c1ccc(-c2ccccc2)cc1 | inactive
COc1cccc(SCc2noc(C(=O)NCCC(C)C)c2C(=O)NCCC(C)C)c1 | 23% (active)
COc1ccc(-n2c(C)cc(/C=N/Nc3nc(N4CCOCC4)nc(N4CCOCC4)n3)c2C)cc1 | inactive
O=C(OC(C(=O)Nc1cccc(C(F)(F)F)c1)c1ccccc1)C1CCCCC1 (centres undefined) | 21.9% (active)
CCOc1ccc(Oc2c(/C=N/NC(=O)COc3ccccc3OC)c(C)nn2-c2ccccc2)cc1 | inactive
C[C@]12C(=O)N(c3ccc(C(F)(F)F)cc3)C(=O)N1[C@H]1c3ccccc3OC[C@@H]1[C@H]2c1ccccc1 | 11.2%
CCOC(=O)C1=C(C)N(CCCCCC(=O)O)C(=O)NC1c1cccc([N+](=O)[O-])c1 (centres undefined) | 0.825%
